Test results: PubChem BioAssay (NCI)
About 83,000 compounds went through this panel and 20% of them were active in at least one assay; those are over-represented in the sample as a whole.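 Each cell line was grown in a 96-well plate and treated with one concentration of compound for 48 hours. Values below 10 were considered active.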 Unmarked numbers belong to inactive results. The source made the active and inactive calls.

Legend:
Experiment in all cases: NCI-60 one-dose screen, 48 h (100 = growth as untreated, 0 = no growth, -100 = all killed)
Conditions in all cases: 10 µM unless noted
NCI-H23 lung = system: NCI-H23 lung
NCI-H226 lung = system: NCI-H226 lung
NCI-H322M lung = system: NCI-H322M lung
HOP-62 NSCLC = system: HOP-62 NSCLC
NCI-H460 lung = system: NCI-H460 lung
HOP-92 NSCLC = system: HOP-92 NSCLC
NCI-H522 lung = system: NCI-H522 lung
A549/ATCC NSCLC = system: A549/ATCC NSCLC
786-0 renal = system: 786-0 renal
COLO 205 colon = system: COLO 205 colon

Compound	growth (NCI-H23 lung)	growth (NCI-H226 lung)	growth (NCI-H322M lung)	growth (HOP-62 NSCLC)	growth (NCI-H460 lung)	growth (HOP-92 NSCLC)	growth (NCI-H522 lung)	growth (A549/ATCC NSCLC)	growth (786-0 renal)	growth (COLO 205 colon)
O=[N+]([O-])c1ccccc1CN1CCCCC1	92.8%	112%	106%	107%	116%	89.7%	110%	106%	111%	111%
C#CC[C@@H]1C[C@]2(C)[C@H]3CC[C@@H]4[C@H]5C(C(=C)C)CC[C@]5(C(=O)NCCN(CCN)CCN)CC[C@@]4(C)[C@]3(C)CC[C@H]2C(C)(C)[C@H]1OC(C)=O (stereo not given in full)	77.3%	65.9%	71.4%	83.3%	81.8%	66.3%	61.7%	53.4%	90.3%	69.3%
O=NN(CC(=O)NNc1ccccc1)CC(=O)NNc1ccccc1	103%	85.9%	85%	87.8%	66.2%	88.5%	52%	65.9%	90.9%	68.6%
CCN(CC)CCNc1c(C)cc(CO)c(Cl)c1C	102%	-23.6% (active)	110%	113%	98.9%	109%	104%	84.5%	103%	85.2%
CC(CN1CCN(C)CC1)CN1c2ccccc2Sc2ccc(C(F)(F)F)cc21 (stereo not given)	74.3%	81.8%	80%	85.6%	0.601% (active)	39.7%	43.8%	41.2%	52.2%	-68% (active)
c1ccc(C2=Nc3ccccc3SC2)cc1	93.5%	108%	98.2%	113%	99.3%	62.1%	99.6%	96.5%	117%	114%
CCc1ccc(Nc2ncnc3c2cnn3-c2cccc(Br)c2)cc1	96.1%	85.7%	105%	84%	102%	91.8%	89.1%	97.2%	106%	104%
CCNC(=S)N(Cc1ccccc1)Cc1ccccc1	110%	114%	104%	94.5%	131%	76.7%	88.1%	98.4%	107%	132%
Cc1ccc(NC(=O)c2nc(S(C)(=O)=O)oc2-c2ccc(F)cc2)cc1Nc1ccc2ncn(C)c(=O)c2c1	60.4%	85.2%	108%	100%	83.6%	108%	-7.9% (active)	102%	78.8%	-8.69% (active)
COc1ccc(/C=C2\N=C(c3cccnc3)N(c3ccccc3)NC2=O)cc1	95.8%	86.8%	94.3%	109%	96.4%	22.9%	98.2%	95.7%	100%	113%
CCc1ccc(Nc2cc(C)c3ccc(O)cc3n2)cc1	90.4%	76.7%	82.9%	88%	64.3%	74.4%	92.2%	85%	68.1%	-81.3% (active)
CCCCCCCCCCCCCCCc1cc(O)ccc1[N+](=O)[O-]	79.6%	96.9%	100%	96%	102%	59.9%	28%	96.8%	97.9%	96%
C=C(C)c1ccc(/C=N/NC(N)=S)cc1	103%	86.3%	111%	77.4%	99.9%	131%	103%	118%	11.4%	120%
CC(=O)c1ccc(-n2c(-c3cc(-c4ccsc4)n[nH]3)n[nH]c2=S)cc1	102%	99.6%	101%	112%	105%	89.9%	82.6%	98.3%	101%	117%
C#CC[C@@H]1C[C@]2(C)[C@H]3CC[C@@H]4[C@H]5C(C(=C)C)CC[C@]5(C(=O)NCCCCCCCCN)CC[C@@]4(C)[C@]3(C)CC[C@H]2C(C)(C)[C@H]1OC(C)=O (stereo not given in full)	97.3%	95.6%	101%	103%	16.3%	70.6%	88.1%	93.3%	85.1%	86%
COc1cc(CN2CCO[C@H](COc3cccc(F)c3)C2)ccc1Cl	48.8%	59.7%	73.3%	33.4%	24.8%	48.6%	30.7%	29.3%	52%	12.5%
O=C(O)c1ccccc1N=Cc1ccccc1	98%	132%	120%	100%	106%	90.2%	101%	102%	104%	105%
Nc1nc(N)c2cc(CNc3ccc(Cl)c(Cl)c3)ccc2n1	42.8%	45.2%	29.5%	43.1%	-48.8% (active)	-5.15% (active)	13.4%	17.7%	9.65% (active)	-79.7% (active)
COc1ccc(-c2nc(-c3cc(OC)cc(OC)c3)[nH]c2-c2ccc(OC)cc2)cc1	39.1%	48.7%	60.6%	91.8%	48%	23.7%	20.9%	46.7%	63.8%	34.2%
c1ccc(C(CC2=NCCCN2)c2ccccc2)cc1	99.6%	98%	99.7%	94.1%	102%	82.6%	90.9%	91.7%	107%	102%
Fc1ccc2c(CN3CCO[C@H](COc4cccc(Cl)c4)C3)c[nH]c2c1	75.5%	64.9%	74.6%	22%	30.2%	45.2%	36.3%	44.4%	27.2%	69.1%
CC1CCN(Cc2ccc(NC(=O)c3cc4ccc5cccnc5c4[nH]3)cc2)CC1	25.2%	43%	49.2%	26.2%	8.35% (active)	63.7%	23%	25.7%	36.8%	-16.3% (active)
O=C(Cc1ccc(Nc2ccnc(C(F)(F)F)c2)cc1)N/N=C/c1ccccc1O	37.7%	51.4%	32%	-9.42% (active)	3.37% (active)	75.8%	22.5%	36.2%	6.73% (active)	14%
COc1ccc(-c2nn(-c3cccc(Cl)c3)cc2/C=C2\C(=N)N(c3ccccc3)N=C2N)cc1	51.2%	40.8%	44.9%	65.8%	6.92% (active)	96.2%	51.5%	36.6%	29.1%	-22.8% (active)
CCCNC(=S)N/N=C(\C)c1ccccn1	35.7%	21.5%	4.31% (active)	44%	17.7%	37.2%	56.4%	31.7%	20.4%	20.8%
CC(C)CC(NC(=O)C(CCCN=C(N)N)NC(=O)OCc1ccccc1)C(=O)NC(CNC(=O)/C=C/c1ccccc1)C(C)C (stereo not given)	109%	100%	104%	107%	108%	89.2%	98.7%	108%	101%	117%
Cc1ccc(O)c(Cc2ccccc2)c1	101%	106%	112%	96.2%	99%	52.7%	93.5%	101%	107%	111%
CCOc1ccc([C@@H]2[C@@H](Oc3ccccc3)C(=O)N2c2cc(OC)c(OC)c(OC)c2)cc1	23.9%	41.5%	38.6%	27.4%	7.32% (active)	63.3%	10.5%	23.1%	10.1%	-47.2% (active)
